Assay outcomes as filed in PubChem BioAssay.
Pf Dd2 inh: qHTS Primary assay for Inhibitors of Plasmodium falciparum Dd2 growth in vitro | P. falciparum Dd2 growth, SYBR Green, 72 h | Potency, µM (top dose mostly 28.9 µM), actives largely listed as inhibitors | hit rate 4.3% among 120,000; active means well fitted inhibition curve with a large enough effect; further: nearly all actives have a fitted effect of over 65% in size
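Readout: SYBR Green fluorescence, 485 nm excitation, 535 nm emission, after ~16 h lysis at 37C. Before that, Dd2-infected red cells (2.5% hematocrit) grew 72 h with compound, 29 uM top final concentration.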
Numbers stand for hits; n = inactive; [ ] = dose if it differs, or a comment. This is one part of a sample in which hits are shown more often than they occur.

SMILES | Pf Dd2 inh
Cc1ccc(CN2CCc3oc(C)c(C(=O)N4CCC(C(N)=O)CC4)c3C2)cc1 | n
COc1ccccc1OCCNC(=O)CCC1CCN(C(=O)c2ccccc2)CC1 | n
CC(=O)c1ccc(N2CCN(C(=O)c3cc4n(n3)CC(c3ccc(Cl)cc3)OC4)CC2)cc1 (stereo not given) | n
CCCNC(=O)NC[C@@H]1C=C(C)[C@H](Cc2nc3ccc(OC)cc3[nH]2)C[C@H]1C(C)C | 10µM
CN(C)CCNC(=O)c1ccc2c(c1)C1(CCCN(CC3CC3)C1)CN2C (stereo not given) | n
O=C(NCC(c1cccnc1)N1CCN(c2ccccc2F)CC1)C(=O)Nc1ccc(F)cc1F (stereo not given) | 3.2µM
Cc1cc(C(=O)NCC(=O)N2CCCCCCNC(=O)CC2c2ccccc2)n(C)n1 (stereo not given) | n
Cc1ccc(Cn2c(C3CCN(C(=O)c4ccc(C(C)(C)C)cc4)CC3)n[nH]c2=O)cc1 | 2.5µM
CCOc1ccccc1NC(=O)N1CCCC(Cc2ncc(C)n2C(C)C)C1 (stereo not given) | 1.8µM
Cn1c(C(=O)N2CCC3(CCNC(=O)CC3)CC2)cc2c(Cl)cccc21 | n
CCOc1cc(C(=O)Nc2ccc3nc(N4CCN(C)CC4)cc(C)c3c2)cc(OCC)c1OCC | 3.16µM
CN(C)C1(Cc2cc(-c3ccc(F)cc3)on2)COC1 | n
Cn1nccc1C(=O)N1CCC(N2C(=O)C3(CCCCC3)C2c2ccccc2)CC1 (stereo not given) | n
CCCCN(Cc1ccccc1)S(=O)(=O)c1cc(Br)cc2c1N(C(C)=O)CC2 | n
CC(=O)N1CCN(C(=O)N2CC3CC(C2)[C@H]2CCCC(=O)N2C3)CC1 (stereo not given in full) | n
CC(=O)NCC(=O)N1Cc2ccccc2CC2(CCN(CC3CCOCC3)C2)C1 (stereo not given) | n
Cc1ccc(CN2C[C@@H]3C(=O)N(Cc4ccc5c(c4)OCO5)C(=O)[C@@H]3C2)cc1 | n
CCO[C@H]1COC[C@@H]1NC(=O)c1csc(-c2cccs2)n1 | n
Fc1ccc2c(c1)nc1n2[C@@H](CNC2CCC2)COC1 | n
N#Cc1ccccc1CN1CC[C@@H]2C(=O)NCCCCCCN(Cc3ccncc3)[C@@H]2C1 | n
Cc1cc(OCC(=O)N(Cc2ccc(N(C)C)cc2)Cc2ccco2)cc(C)c1Cl | n
O=C1NCCCCCCN(C(=O)CCCc2ccccc2)[C@H]2CCCC[C@@H]12 | n
CCOc1ccc(-c2cn3c(n2)sc2cc(C(=O)NCCCN4CCCCCC4)ccc23)cc1 | 2.2µM
COc1ccccc1Cn1cnc2cccnc21 | n
CCN1C(=O)C2CC3(CCN(C(=O)CC(C)C)CC3)CN2C1=O (stereo not given) | n
SMILES | Pf Dd2 inh
COCC(=O)NC[C@H]1O[C@H](Cc2cc(CN(C)C)on2)CC[C@@H]1O | n
COc1ccccc1/C=C/CN1CCCC(CCC(=O)Nc2ccccc2F)C1 (stereo not given) | 8.9µM
CC(=O)N1CCCC2(C1)CN(C)c1ccc(C(=O)NCCc3ccccc3)cc12 (stereo not given) | n
O=C(NCCc1ccccc1)c1cnc2c(c1)N(C(=O)Cc1cccc(C(F)(F)F)c1)CCC2 | n
Cc1ccc(N2CC(C(=O)Nc3ccc(Cl)cc3Cl)CC2=O)cc1 (stereo not given) | n
C[S+](=O)([O-])N1CCC(c2nnc3n2C(C(=O)N2CCN(c4ncccn4)CC2)CC3)CC1 (stereo not given) | n
Cc1ccc(CNC(=O)c2ccc(Cn3c(SCc4ccccc4F)nc4cccnc43)cc2)cc1 | n
CCN(CC)c1ccc2cc(-c3nnc(-c4cccc(Cl)c4)o3)c(=O)oc2c1 | n
CCN1c2cc(C(=O)Nc3ccc(Oc4ccccc4)cc3)ccc2C(=O)N2CCCCC21 (stereo not given) | n
COc1cccc2sc(N(Cc3cccnc3)C(=O)c3ccc(S(=O)(=O)N(C)C)cc3)nc12 | n
O=[S+]([O-])(c1ccccc1)N1CCn2c(nnc2-c2ccccc2)C1 | n
CN1CCN(c2ccc3ncn(-c4cccnc4)c(=O)c3n2)CC1 | n
CCc1ccc(NC(=O)C2CCCN(S(=O)(=O)c3cccc4cccnc34)C2)cc1 (stereo not given) | 14µM
O=C(CSc1nnc(-c2ccc(Cl)cc2)c(-c2ccc(Cl)cc2)n1)NC1CCCC1 | n
O=C(O)CCCNc1cc(N2CCN(C3CCCCC3)CC2)c2noc3c2c1C(=O)c1ccccc1-3 | 11µM
Cc1cc(NCCc2c[nH]c(=O)[nH]c2=O)n2nccc2n1 | n
CCn1nccc1C(=O)N1CCc2nnc([C@@H]3C[C@@H](O)CN3C(C)C)n2CC1 | n
O=C(NCc1cccnc1)[C@@H]1C[C@@H](O)CN1C1CCN(C(=O)C2CCCC2)CC1 | n
NC1(Cc2cc(CN3CCN(c4ccccc4)CC3)on2)COC1 | n
COc1ccc(Nc2cc(C(=O)NC3CCC(C)CC3)c3ccccc3n2)cc1OC (stereo not given) | n
CCOc1ccc(-c2noc(CSc3nnc(Cc4ccccc4)n3-c3cccc(C)c3)n2)cc1 | 10µM
Cc1ccccc1C(=O)N1CCn2c(nn(-c3ccncc3)c2=O)C1 | n
CC1CCN(C(=O)c2c(NC(=O)c3ccccc3Cl)sc3c2CCC(C(C)(C)C)C3)CC1 (stereo not given) | 11.2µM
CC(C)CNc1nccc(C2(c3ccccc3Cl)CCNCC2)n1 | 5.01µM
O=C1NC2(CCN([S+](=O)([O-])c3ccccc3)C2)COc2ccccc21 (stereo not given) | n
SMILES | Pf Dd2 inh
O=C(NC[C@H]1OC[C@@H](NCc2ccccn2)[C@@H]1O)c1cccs1 | n
CCN(CC)Cc1cnc2c(C(=O)N3CCCN4CCC[C@H]4C3)cnn2c1 | n
O=C(NCCc1ccccc1)N(C1CCOCC1)C1CCN(Cc2ccsc2)CC1 | n
COc1ccc(C(=O)N2CCCn3nc(C)c(-c4ccccc4-c4ccccc4)c32)cn1 | n
CCN1CCC2(Cc3ccccc3CN(C(=O)C3CCCC3)C2)C1 (stereo not given) | 8.9µM
COc1ccc(N2CC(C(=O)N3CCC(C(=O)NCc4ccc(F)cc4)C3)NC2=O)cc1 (stereo not given) | n
CCc1ccc(N2CC(c3noc(-c4cc(OC)c(OC)c(OC)c4)n3)CC2=O)cc1 (stereo not given) | n
O=C1CCN(Cc2ccncc2)CCCC(C(=O)NCc2ccc(F)cc2)CCN1 (stereo not given) | n
CN(C)CCNC(=O)c1cnc2c(c1)N(C(=O)Cc1cn(C)c3ccccc13)CCC2 | n
O=C1CCC(C(=O)N2C[C@@H](COCC3CC3)[C@H](c3ccccn3)C2)=NN1 | n
Clc1cccc(CN2CC[C@H](c3nc4ccccc4s3)C2)c1 | n
O=C(CC1CCCC1)NC1CCN(c2cnn(Cc3ccccc3)c(=O)c2)CC1 | n
Cc1cc(S(=O)(=O)N2CCC(c3noc(COc4ccc(F)cc4)n3)CC2)ccc1F | n
O=C1CCN(C2CCN(Cc3nc(COc4ccccc4)no3)CC2)CCN1 | n
CC(C)CN1C(=O)c2cccn2CC1CNC(=O)c1ccc(F)cc1 (stereo not given) | n
